We go through 7 compounds from PubChem BioAssay (NCATS).

Each structure is given as a SMILES string. Results filed as inconclusive are left out. Active and inactive are the calls of the source. Unless noted, the call rests on the fitted dose curve; in most records, active means well fitted curve in either direction with a large enough effect (not every such curve was filed as active); inconclusive means small, poorly fitted or top-dose-only effect, or another doubt; inactive means flat fitted curve, though single readings scatter. Bounds are passed on as bounds.

For experiment [1], the target named is Lysosomal acid glucosylceramidase (Homo sapiens) (UniProt P04062). The experiment is described as follows: Glucocerebrosidase-p2 (AID 348; in the data active means potency below about 10 µM; further: potency means the concentration at half of the fitted maximal effect). The following applies: purified GBA, blue fluorogenic substrate, 40 min. The method, boiled down: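 Normal human glucocerebrosidase (0.2 nM) with blue fluorogenic substrate (80 uM final) in citrate/phosphate pH 5.9 with 10mM sodium taurocholate, 0.01% tween-20; 40 min RT, NaOH/glycine stop; fluorescence Ex 365/Em 440; AC50 from a titration from 0.6 nM upwards.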

Experiment [2] can be described thus: AP1 Signaling Pathway (AID 357). Further: on the % scale 0 is the no-effect control and ±100 the full control effect. The following applies: ME-180 AP-1-bla reporter, EGF-induced, beta-lactamase ratio, 5 h; at 7.69 µM (top of the series) unless noted. Summed up: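 Read-out was the 460nm/530nm emission ratio (excitation 405nm) after CCF4 loading for 2.5 hours at room temperature. Cells carried an AP-1-driven beta-lactamase reporter, were stimulated with EC50 EGF plus compound for 5 hours, and AC50 values came from titrations.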

Experiment [3] in a line: NFAT Signaling Pathway (AID 444).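 Further: carbachol stimulus at about its EC50 of 1 µM final; on the % scale 0 is the no-effect control and ±100 the full control effect.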 The following applies: Jurkat NFAT-bla M1, carbachol, beta-lactamase ratio, 5 h; at 7.69 µM (top of the series) unless noted. Summed up:
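Jurkat cells carrying an NFAT-driven β-lactamase reporter and co-transfected muscarinic M1 receptor were treated with compound plus carbachol (1 uM final, an EC50 level) for 5 h at 37 °C. CCF4 loading followed for 1 h at RT; 460/530 nm ratio gave %activity.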

The target of experiment [4] is Glucocorticoid receptor (Homo sapiens) (UniProt P04150). The experiment is described as follows: GR-GFP Redistribution (AID 450;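 active means compounds whose dose series gives a full or clear partial fitted curve of increased nuclear translocation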; further: potency means the concentration at half of the fitted maximal effect). Conditions: U2OS GR-GFP nuclear translocation, laser cytometry, 2 h.
For experiment [5] the target is unchanged. The experiment is described as follows: GR-EFC Redistribution (AID 451; calls by dose curve; further: potency means the concentration at half of the fitted maximal effect). The following applies: CHO-K1 GR-EFC translocation, beta-gal luminescence, 2 h. The method, boiled down:
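CHO-K1 cells stably expressing nuclear-localized β-gal enzyme acceptor and GR fused C-terminally to the enzyme donor fragment; ligand-driven nuclear translocation restores β-gal by complementation. Compounds titrated up to 46 uM final, 2 h at 37 °C; luminescence read.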

Experiment [6] addresses Mitogen-activated protein kinase 10 (Mus musculus) (UniProt Q61831). The experiment is described as follows: JNK3 AlphaScreen Assay (AID 530).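 Further: kinase came from lysate of stimulated human HepG2 cells; on the % scale 0 is the no-effect control and ±100 the full control effect.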 Conditions: JNK3 lysate, c-Jun phosphorylation; series mostly up to 57.1 µM. Summed up: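 Biotinylated GST-cJun(1-79) served as substrate for JNK3 in HepG2 lysates stimulated with IL-1beta and TNF-alpha. ATP was 10 uM final, pH 7.6. Ser73 phosphorylation was quantified by AlphaScreen (680 nm excitation).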

In experiment [7] the target is Cytochrome P450 2C9 (Homo sapiens) (UniProt P11712). Description: qHTS Assay for Inhibitors and Substrates of Cytochrome P450 2C9 (AID 883; active means well fitted curve in the direction sought with a large enough effect; an effect the other way counts as inactive or inconclusive; further: on the % scale 0 is the no-effect control and ±100 the full control effect; nearly all actives have a fitted effect of over 60% in size). Conditions: recombinant CYP2C9, luciferin-H luminescence, 60 min; series mostly up to 57.1 µM. The method, boiled down: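 Human CYP2C9 (10nM) hydroxylated Luciferin-H (100uM, at its KM) to luciferin in 25mM KPO4. Compound was preincubated 10 min at 37C, then NADPH regeneration started a 60 min reaction at 37C. Luminescence was read after detection reagent, normalized to 57uM sulphaphenazole.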
On the technique in general: qHTS replaces the single test concentration by a dilution series.

Experiment [8] can be described thus: qHTS Assay for Identification of Small Molecule Agonists for Hypoxia Response Element Signaling Pathway (AID 914; active means well fitted activation curve with a large enough effect in the signal ratio, with a control signal flat, not every such curve was filed as active; the % refers to the signal ratio; further: potency means the concentration at half of the fitted maximal effect). Conditions: ME-180 HRE-bla reporter, beta-lactamase ratio, CoCl2, 17 h; activation: stronger effect = higher value. Summed up:
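Positive modulation of EC50 CoCl2-induced hypoxia response element signaling is measured in ME-180 cells with a beta-lactamase reporter. Compounds are titrated, incubation runs 17 hours, and %Activity derives from the blue/green ratio.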

Experiment [9] is described as follows: qHTS Assay for Lipid Storage Modulators (AID 1519; calls by dose curve). The following applies: Drosophila S3 cells, BODIPY lipid droplet/cell ratio, laser cytometry, cells loaded with oleic acid; for activity change, negative = inhibition: at 57.5 µM (top of the series). The method, boiled down: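 Cells seeded at 5,000 per well were treated with compounds over a concentration series and loaded with oleic acid (400 uM, as added). Lipid droplet fluorescence (488 nm excitation, 500-530 nm channel) was read by laser-scanning cytometry and normalized to 20 uM Triacsin C.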

Experiment [10] is described as follows: Primary qHTS for small molecule stabilizers of the endoplasmic reticulum resident proteome: Secreted ER Calcium Modulated Protein (SERCaMP) assay (AID 1508630; active means well fitted curve in the direction sought with a large enough effect; an effect the other way counts as inactive or inconclusive; further: on the % scale 0 is the no-effect control and ±100 the full control effect). The following applies: SH-SY5Y GLuc-SERCaMP (Gaussia luciferase released on ER calcium loss) secretion, thapsigargin, luminescence; series mostly up to 38.4 µM. Summed up: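 The SH-SY5Y reporter protocol was run at 3 concentrations up to 38.3 uM (primary) or 11 concentrations (follow-up): 16 h compound, 100 nM thapsigargin for 4 h, then extracellular luciferase luminescence.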

Experiment [11] addresses 3',5'-cyclic-AMP phosphodiesterase 4B (Homo sapiens) (UniProt Q07343). The experiment is described as follows: qHTS Assay for Inhibitors of PDE-IV (AID 607; active means well fitted activation curve with a large enough effect in the main read-out, with a control signal flat, not every such curve was filed as active; further: % of control where 0% means no effect). The following applies: HEK293 ACTOne CNG channel cells, membrane potential fluorescence; series mostly up to 22.9 µM. Summed up:
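HEK293 ACTOne cells with CNG channel (1000/well), endogenous PDE4; membrane potential dye, compounds up to 22.9 uM final. Fluorescence Ex 535/Em 590; RO 20-1724 (100 uM final) as reference.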

A short description of experiment [12]: Confirmation and Secondary Assay for Modulators of Hemoglobin Beta Chain Splicing at IVS2 654 locus (AID 910; active means well fitted curve in the direction sought with a large enough effect; an effect the other way counts as inactive or inconclusive;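 further: per-well total GFP intensity by laser scanning cytometry after 2-day treatment; % of control where 0% means no effect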). Conditions: HeLa EGFP-654 splicing reporter, GFP fluorescence, 48 h; series mostly up to 38.3 µM. The method, boiled down: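 HeLa cells stably carrying EGFP interrupted by mutant beta-globin IVS2-654 intron (CMV-driven) were treated with compound for 2 days at 37C; corrected splicing was scored as total peak GFP intensity per well (488 nm excitation, 500-520 nm emission).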

Experiment [13] in a line: Confirmation and Secondary Assay for Modulators of Hemoglobin Beta Chain Splicing at IVS2 705 locus (AID 930; active means well fitted curve in the direction sought with a large enough effect; an effect the other way counts as inactive or inconclusive;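 further: HeLa cells stably expressing the EGFP-705 splicing reporter; GFP fluorescence per well restored by corrected splicing of the IVS2-705 intron in EGFP; % of control where 0% means no effect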). Conditions: HeLa EGFP-705 splicing reporter, GFP fluorescence, 48 h; series mostly up to 38.3 µM. Summed up: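 First, HeLa EGFP-705 cells are seeded at 500/well in Optimem with 2% FCS and left overnight. Next, compound or DMSO is added for 2 days. Finally wells are laser-scanned and total peak GFP intensity scored.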

In experiment [14] the target is Ubiquitin carboxyl-terminal hydrolase 1 (Homo sapiens) (UniProt O94782). Description: Inhibitors of USP1/UAF1: Pilot qHTS (AID 504865; active means well fitted curve in the direction sought with a large enough effect; an effect the other way counts as inactive or inconclusive;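 further: rhodamine fluorescence freed from ubiquitin-rhodamine substrate followed over time; top concentration of the series differs between compounds; on the % scale 0 is the no-effect control and ±100 the full control effect; nearly all actives have a fitted effect of over 35% in size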). The following applies: purified USP1/UAF1, Ub-rhodamine cleavage fluorescence; series mostly up to 54.9 µM. The method, boiled down:
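Kinetic fluorescence assay: 1nM USP1/UAF1, 15 min compound preincubation, then 150nM Ub-Rho; 480/540 nm.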

Experiment [15] can be described thus: Stat Signaling Pathway (AID 446). Conditions: ME-180 (cervical carcinoma) SIE beta-lactamase reporter, IL-6 stimulated, 5 h; at 7.69 µM (top of the series) unless noted. The method, boiled down: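 Normalization used AC90 stimulation (300 pM IL-6) and AC90 inhibition (125 nM pan-JAK inhibitor at 40 pM IL-6). The underlying signal is SIE-driven beta-lactamase in ME-180 cells after 5 h IL-6 exposure with compound.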

Setting [16] is: measured here: cell count channel max response.
Where [17] appears, read: measured here: lipid channel max response.

3',5'-cyclic-AMP phosphodiesterase 4B (Homo sapiens), sequence (Q07343 whole entry, looked up): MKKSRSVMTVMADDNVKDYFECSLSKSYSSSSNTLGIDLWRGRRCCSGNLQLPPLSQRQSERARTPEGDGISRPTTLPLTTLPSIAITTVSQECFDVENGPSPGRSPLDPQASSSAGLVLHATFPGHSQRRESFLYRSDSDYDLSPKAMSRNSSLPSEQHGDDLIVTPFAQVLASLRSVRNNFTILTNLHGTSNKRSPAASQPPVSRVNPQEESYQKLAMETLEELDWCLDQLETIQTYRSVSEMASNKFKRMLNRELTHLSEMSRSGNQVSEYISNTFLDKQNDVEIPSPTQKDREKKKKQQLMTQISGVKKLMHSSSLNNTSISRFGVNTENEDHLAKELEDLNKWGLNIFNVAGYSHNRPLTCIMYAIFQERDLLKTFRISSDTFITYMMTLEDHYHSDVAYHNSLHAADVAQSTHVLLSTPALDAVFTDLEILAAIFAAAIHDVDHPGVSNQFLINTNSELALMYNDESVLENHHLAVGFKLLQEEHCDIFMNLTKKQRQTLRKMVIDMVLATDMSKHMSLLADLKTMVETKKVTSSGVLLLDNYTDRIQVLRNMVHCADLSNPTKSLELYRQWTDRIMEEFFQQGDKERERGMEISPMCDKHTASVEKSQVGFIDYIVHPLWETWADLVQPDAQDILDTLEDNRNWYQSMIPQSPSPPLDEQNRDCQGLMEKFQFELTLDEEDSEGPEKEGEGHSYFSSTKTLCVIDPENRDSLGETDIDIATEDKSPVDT
Lysosomal acid glucosylceramidase (Homo sapiens), sequence (P04062 whole entry, looked up): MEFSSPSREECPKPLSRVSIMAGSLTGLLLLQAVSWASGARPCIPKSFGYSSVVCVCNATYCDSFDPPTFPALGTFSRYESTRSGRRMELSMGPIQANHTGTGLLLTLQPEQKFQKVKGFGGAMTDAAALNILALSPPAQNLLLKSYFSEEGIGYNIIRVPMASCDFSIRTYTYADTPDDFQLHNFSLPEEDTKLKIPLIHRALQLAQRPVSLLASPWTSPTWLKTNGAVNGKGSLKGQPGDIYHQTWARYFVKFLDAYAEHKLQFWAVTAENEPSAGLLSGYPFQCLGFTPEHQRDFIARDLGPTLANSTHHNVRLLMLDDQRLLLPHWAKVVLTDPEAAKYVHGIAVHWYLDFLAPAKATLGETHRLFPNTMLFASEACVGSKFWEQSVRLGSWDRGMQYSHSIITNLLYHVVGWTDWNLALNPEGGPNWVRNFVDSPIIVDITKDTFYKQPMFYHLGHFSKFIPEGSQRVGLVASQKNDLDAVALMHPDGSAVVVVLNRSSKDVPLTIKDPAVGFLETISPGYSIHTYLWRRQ
Glucocorticoid receptor (Homo sapiens), sequence (P04150 whole entry, looked up): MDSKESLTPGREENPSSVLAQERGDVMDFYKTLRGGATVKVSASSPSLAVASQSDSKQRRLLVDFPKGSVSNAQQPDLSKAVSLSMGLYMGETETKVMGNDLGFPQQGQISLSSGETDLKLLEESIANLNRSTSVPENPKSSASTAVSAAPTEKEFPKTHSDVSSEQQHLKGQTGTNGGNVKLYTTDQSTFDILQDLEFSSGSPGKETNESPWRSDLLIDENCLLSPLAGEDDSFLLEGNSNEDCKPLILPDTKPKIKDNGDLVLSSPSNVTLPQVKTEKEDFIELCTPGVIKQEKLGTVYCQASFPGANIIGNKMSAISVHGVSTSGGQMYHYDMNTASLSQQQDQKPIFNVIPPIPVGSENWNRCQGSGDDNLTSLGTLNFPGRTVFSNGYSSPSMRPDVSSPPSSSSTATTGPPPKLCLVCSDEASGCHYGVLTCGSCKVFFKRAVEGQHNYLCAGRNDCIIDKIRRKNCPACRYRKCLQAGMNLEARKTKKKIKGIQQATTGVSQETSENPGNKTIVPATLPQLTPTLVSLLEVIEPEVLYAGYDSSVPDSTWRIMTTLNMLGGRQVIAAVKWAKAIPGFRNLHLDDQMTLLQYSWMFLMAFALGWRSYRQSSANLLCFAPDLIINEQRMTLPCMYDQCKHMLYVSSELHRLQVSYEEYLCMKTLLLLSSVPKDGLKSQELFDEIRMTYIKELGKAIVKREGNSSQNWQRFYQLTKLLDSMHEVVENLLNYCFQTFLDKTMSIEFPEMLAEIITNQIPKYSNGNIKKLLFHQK
Ubiquitin carboxyl-terminal hydrolase 1 (Homo sapiens), sequence (O94782 whole entry, looked up): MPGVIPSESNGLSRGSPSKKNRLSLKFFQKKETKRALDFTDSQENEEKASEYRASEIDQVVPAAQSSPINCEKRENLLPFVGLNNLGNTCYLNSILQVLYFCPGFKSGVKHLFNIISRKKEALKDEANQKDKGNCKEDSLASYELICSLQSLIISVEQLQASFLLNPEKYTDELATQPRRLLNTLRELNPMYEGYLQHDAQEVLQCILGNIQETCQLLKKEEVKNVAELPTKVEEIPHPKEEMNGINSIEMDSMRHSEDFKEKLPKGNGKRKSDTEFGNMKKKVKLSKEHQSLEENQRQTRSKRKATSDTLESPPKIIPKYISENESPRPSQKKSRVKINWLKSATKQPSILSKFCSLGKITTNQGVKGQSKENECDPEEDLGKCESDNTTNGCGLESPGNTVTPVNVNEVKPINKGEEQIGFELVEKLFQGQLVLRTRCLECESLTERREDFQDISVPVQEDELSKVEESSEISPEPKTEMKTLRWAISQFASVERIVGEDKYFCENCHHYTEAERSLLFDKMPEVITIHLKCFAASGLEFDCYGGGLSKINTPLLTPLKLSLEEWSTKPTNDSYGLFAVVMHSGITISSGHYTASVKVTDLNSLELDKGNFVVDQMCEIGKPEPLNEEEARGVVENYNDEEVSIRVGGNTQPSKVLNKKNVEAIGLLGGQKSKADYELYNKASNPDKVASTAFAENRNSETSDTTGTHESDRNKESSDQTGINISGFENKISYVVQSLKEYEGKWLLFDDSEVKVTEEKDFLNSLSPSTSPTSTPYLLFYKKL
Cytochrome P450 2C9 (Homo sapiens), sequence (P11712 whole entry, looked up): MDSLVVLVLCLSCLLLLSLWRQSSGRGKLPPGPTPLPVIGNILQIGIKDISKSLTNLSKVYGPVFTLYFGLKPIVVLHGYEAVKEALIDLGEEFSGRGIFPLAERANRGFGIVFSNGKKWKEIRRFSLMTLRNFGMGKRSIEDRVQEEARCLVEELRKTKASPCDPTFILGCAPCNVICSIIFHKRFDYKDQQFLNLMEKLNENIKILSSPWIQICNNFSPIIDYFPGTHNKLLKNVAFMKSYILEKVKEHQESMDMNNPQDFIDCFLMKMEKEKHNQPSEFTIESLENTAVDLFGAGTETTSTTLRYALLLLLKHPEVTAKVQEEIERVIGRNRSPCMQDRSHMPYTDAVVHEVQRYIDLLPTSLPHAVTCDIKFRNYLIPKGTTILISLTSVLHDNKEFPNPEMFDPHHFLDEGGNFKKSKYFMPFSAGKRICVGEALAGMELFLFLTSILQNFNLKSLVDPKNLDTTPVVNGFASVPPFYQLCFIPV

`COc1ccc(Oc2ncc3nc(-c4cn(C)c5ccccc45)c(=O)n(CCC#N)c3n2)cc1`: the Potency is > 11.4 µM (inactive) in experiment [1], > 9.22 µM (inactive) in experiment [4], > 46 µM (inactive) in experiment [5] and 3.16 µM (active) in experiment [8]. Besides, the values for the activity change, negative = inhibition in [2], in experiment [3] and in [9] were -1.79% (inactive), -2.24% (inactive) and -4.32% (inactive), respectively. Moreover, the Potency result in experiment [6] and in experiment [7] was “inactive” in each case. Also, the figures for the max response in experiment [9] (setting [16]) and in [9] (setting [17]) were 27.8% and 26.1%, respectively. For the same compound, the result in experiment [10] was inactive.

With `c1cncc(-c2nccc(-n3ccnc3)n2)c1`, the Potency in experiment [1] is > 11.4 µM (inactive); in experiment [4], > 46 µM (inactive); in experiment [5], > 46 µM (inactive). The figures for the activity change, negative = inhibition in experiment [2], in [3] and in experiment [9] were -19.4% (inactive), 1.68% (inactive) and 7.22% (inactive), respectively. In addition, the Potency result in experiment [6], in experiment [11], in experiment [12] and in experiment [14] was “inactive” in each case. Further, the call in experiment [13] and in experiment [10] was inactive. Moreover, the max response came out at 3.87% in experiment [9] (setting [16]) and 13.2% in [9] (setting [17]).

As for `CC(C)CN1CCC2(CC1)CCN(C(=O)c1ccco1)CC2`, the Potency in experiment [1] is > 11.4 µM (inactive); in experiment [5] it was > 46 µM (inactive). Also, the activity change, negative = inhibition in [2] was 10.1% (inactive); in experiment [9] it was -0.991% (inactive). Further, the activity, negative = inhibition in [15] was -2.71% (inactive). In addition, the Potency result in experiment [6] and in experiment [11] was “inactive” in each case. In addition, the max response in experiment [9] (setting [16]) is -0.576%; in experiment [9] (setting [17]), 1.45%. The result in experiment [10] was inactive.

Regarding `CS(=O)(=O)N1CCC2(CC1)CN(Cc1ccc(C#N)cc1)C2`, the Potency in experiment [1] is > 11.4 µM (inactive); in experiment [5], > 46 µM (inactive). Moreover, the activity change, negative = inhibition is -16.8% (inactive) in experiment [2], -16.5% (inactive) in experiment [3] and 4.04% (inactive) in experiment [9]. For the same compound, the Potency entry in experiment [6] and in experiment [11] was “inactive” throughout. For the same compound, the max response in experiment [9] (setting [16]) was found to be 9.72%; in experiment [9] (setting [17]), 16.5%. For the same compound, the result in [10] was inactive.

Regarding `COc1ccc2[nH]cc(CCNc3nc(-c4cccc(NS(C)(=O)=O)c4)nc4ccccc34)c2c1`, the Potency in experiment [1] is > 11.4 µM (inactive); in [4], > 46 µM (inactive); in [5] it was > 46 µM (inactive). Further, the activity change, negative = inhibition in experiment [2] was -29.4% (inactive); in experiment [9], 8.36% (inactive). In experiment [15], the activity, negative = inhibition was -28.4% (inactive). Further, the Potency result in [6], in experiment [11] and in [14] was “inactive” throughout. Also, the call in experiment [13] and in experiment [10] was inactive. For the same compound, the values for the max response in [9] (setting [16]) and in experiment [9] (setting [17]) were -14.6% and -4.03%, respectively.

Consider `COc1ccc(C(=O)N2CCC[C@@]3(CCN(c4ccncc4)C3)C2)cc1`, for which the Potency in experiment [1] was > 11.4 µM (inactive); in experiment [5], > 46 µM (inactive). In addition, the activity change, negative = inhibition was -1.81% (inactive) in experiment [2], -12.2% (inactive) in experiment [3] and 0.196% (inactive) in experiment [9]. Further, the Potency result in experiment [6] and in experiment [11] was “inactive” throughout. The max response was -12% in experiment [9] (setting [16]) and -10.7% in [9] (setting [17]). Moreover, the result in experiment [10] was inactive.

With `COc1ccc(C(=O)N2CCC3(CC2)CN(c2ccc(-c4ccccc4)cc2)C3)cc1`, the Potency was > 11.4 µM (inactive) in [1] and > 46 µM (inactive) in [5]. For the same compound, the activity change, negative = inhibition in experiment [2] was -5.62% (inactive); in experiment [3] it was -9.07% (inactive); in [9], -3.67% (inactive). Besides, the Potency entry in [6] and in [11] was “inactive” throughout. The values for the max response in [9] (setting [16]) and in experiment [9] (setting [17]) were 9.2% and 7.61%, respectively. The outcome in [10] was inactive.
